VLA-4 antagonist = inhibitors of LDV-FITC binding to Mn2+-activated VLA-4, primary screen, Jurkat cells. Integrin alpha-4 (Homo sapiens), P13612. LDV-FITC binding with Mn2+, flow cytometry; 100% = Mn2+-driven binding gain fully reversed. inhibition, % at 10 µM (by protocol). 24,000 compounds, 0.2% hits;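 active = inhibition above 50%; inconclusive = compound itself fluorescent, judged against control cell fluorescence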;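 also: 0% = Mn2+ stimulated cells lacking compound and 100% = ligand binding without Mn2+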
Target sequence (P13612 whole entry, looked up): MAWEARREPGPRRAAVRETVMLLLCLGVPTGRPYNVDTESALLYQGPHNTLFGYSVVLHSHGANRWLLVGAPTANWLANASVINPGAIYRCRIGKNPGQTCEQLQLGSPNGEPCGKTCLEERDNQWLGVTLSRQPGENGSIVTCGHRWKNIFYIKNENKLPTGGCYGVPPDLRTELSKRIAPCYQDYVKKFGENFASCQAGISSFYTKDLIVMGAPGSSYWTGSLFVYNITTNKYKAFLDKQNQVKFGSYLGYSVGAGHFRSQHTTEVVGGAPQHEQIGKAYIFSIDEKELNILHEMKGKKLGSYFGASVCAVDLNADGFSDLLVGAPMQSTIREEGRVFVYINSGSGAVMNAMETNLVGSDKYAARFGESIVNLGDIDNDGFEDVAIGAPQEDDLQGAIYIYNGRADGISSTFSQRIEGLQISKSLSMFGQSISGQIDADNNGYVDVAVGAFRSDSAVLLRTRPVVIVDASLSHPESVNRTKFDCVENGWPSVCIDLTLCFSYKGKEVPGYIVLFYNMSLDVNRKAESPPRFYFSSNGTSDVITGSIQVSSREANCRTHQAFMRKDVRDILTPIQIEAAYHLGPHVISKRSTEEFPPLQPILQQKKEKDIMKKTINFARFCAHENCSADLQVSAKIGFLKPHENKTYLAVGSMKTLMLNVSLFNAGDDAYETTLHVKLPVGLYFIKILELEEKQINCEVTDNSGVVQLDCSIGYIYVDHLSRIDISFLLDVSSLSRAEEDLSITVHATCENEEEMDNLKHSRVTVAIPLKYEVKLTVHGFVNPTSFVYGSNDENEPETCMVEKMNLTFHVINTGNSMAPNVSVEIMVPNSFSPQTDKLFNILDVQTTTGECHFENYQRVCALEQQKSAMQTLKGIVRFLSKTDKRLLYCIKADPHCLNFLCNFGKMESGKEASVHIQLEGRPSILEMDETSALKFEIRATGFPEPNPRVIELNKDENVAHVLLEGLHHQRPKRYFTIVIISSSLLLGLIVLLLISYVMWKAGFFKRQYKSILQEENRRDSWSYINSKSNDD
VLA-4 agonist = enhancers of LDV-FITC binding to VLA-4 integrin, primary screen, Jurkat cells, flow cytometry | Integrin alpha-4 (Homo sapiens), P13612 | activation, % at 10 µM (by protocol) | 24,000 tested, under 10 active | AID 528, 2006;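 active = fluorescent ligand binding to cells raised by more than 40% of the manganese-induced maximum; inconclusive = compound's own fluorescence above 85% of the ligand control signal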;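 also: 0% = ligand binding without compound and 100% = manganese-stimulated maximal binding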
Prostate diff = activators of LNCaP prostate cell differentiation, primary screen, flow cytometry side scatter; 4 d; side scatter shift, % at 10 µM; 24,000 compounds, 0.56% hits; AID 795, 2007;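 active = side scatter shift above 30%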;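 also: androgen-responsive LNCaP prostate cancer cells in charcoal-stripped serum medium; percent of cells past a gate set so DMSO wells show 10% shift; higher shift means more granular cells and more differentiation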
FPRL1 binder = human FPRL1 ligands by binding competition, primary screen, cell-based, FPR counter-screen, flow cytometry; N-formyl peptide receptor 2 (Homo sapiens), P25090; 24,000 compounds, 0.3% hits; inhibition, % (test concentration not listed); FPRL1-expressing cells, fluorescent ligand binding inhibition; AID 441, 2006;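 also: 0% = buffer alone and 100% = receptor blocker peptide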
Jurkat autofluor = compound autofluorescence on Jurkat cells, primary screen, artefact control for VLA-4 allosteric ligand project, cell-based, flow cytometry. active compounds read high; 1 = vehicle-only cell background. fluorescence ratio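 (tested at 10 µM compound in the well)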. 24,000 compounds, 0.61% hits. AID 576, 2007;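 active = fluorescence ratio above 2.44, which is 1 plus 3 SD of all ratios; inconclusive = signal too bright to measure linearly, ratio around 10 or more; inactive = fluorescence ratio below 2.44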;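 also: green fluorescence of cells measured with 488 nm excitation and 530 nm emission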
FPR ligand = human FPR ligands by binding competition, primary screen, cell-based, FPRL1 counter-screen, flow cytometry. fMet-Leu-Phe receptor (Homo sapiens), P21462. FPR-expressing cells, fluorescent ligand binding. inhibition, % (concentration not given with the values). 24,000 compounds, 0.74% hits;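 also: 0% = buffer wells and 100% = receptor blocker peptide wells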
Active calls of the source: *; ? = inconclusive; nt = no result shown. Rows were chosen to be rich in hits. Some 2.4% of all compounds tested hit in one or more screens of this group. Rule as the data show it, unless noted: active = inhibition above about 30%; inconclusive = no clear call, values can overlap the other calls; inactive = below that.

SMILES | VLA-4 antagonist | VLA-4 agonist | Prostate diff | FPRL1 binder | Jurkat autofluor | FPR ligand
COc1ccc(OC)c(C2C(C(N)=O)=C(C)Nc3nc(CCCO)nn32)c1 (stereo not drawn) | -18 | 6 | 11 | -1 | 0.97 | 0
Cn1cc(Br)c(C(=O)NC2CCCCC2)n1 | -12 | 0 | 16 | 7 | 1 | 13
CCOc1cccc(/C(O)=C2/C(=O)C(=O)N(Cc3ccco3)C2c2ccncc2)c1 (stereo not drawn) | nt | nt | nt | 29 | nt | 48*
C/C(=C1/SC(N2CCCC2)=NC1=O)c1ccc(Br)cc1 | 19 | -14 | 9 | 7 | 1 | 42*
CCN(CC)S(=O)(=O)c1ccc2c(c1)nc(SCC(=O)NC1CC1)n2-c1ccccc1OC | -1 | 2 | 16 | 0 | 1.1 | -2
Cc1cc(/C=c2/sc3nc4ccccc4n3c2=O)c(C)n1-c1ccccn1 | ? | ? | 14 | -19 | 3.7* | -13
O=c1oc(-c2ccco2)nc2ccccc12 | -2 | -8 | 30* | 4 | 1.1 | 1
COc1cccc(/C(O)=C2/C(=O)C(=O)N(Cc3cccnc3)C2c2ccco2)c1 (stereo not drawn) | nt | nt | nt | 26 | nt | 34*
CN1CCCN(C(=O)c2cc(=O)[nH]c3ccccc23)c2nc3ccccc3nc21 | -12 | 2 | 4 | -8 | 1.1 | -2
CCOC(=O)CSc1cc(=O)n(C)c2cc(Cl)ccc12 | 5 | -2 | 2 | 2 | 1.1 | 6
O=C(Nc1ccon1)c1cnc2sccn2c1=O | ? | ? | 12 | -2 | 2.5* | -1
Cc1[nH]nc2c1C(c1ccccc1)C1=C(CC(C)(C)CC1=O)N2 (stereo not drawn) | 5 | -7 | 17 | 0 | 1.1 | 1
COC(=O)c1oc2ccc(Br)cc2c1NC(=O)CN1CCN(C)CC1 | 6 | 3 | 31* | 9 | 1.1 | 0
N#CC1=C(N)Oc2cc(Nc3ccccc3)ccc2C1c1ccncc1 (stereo not drawn) | nt | nt | nt | -5 | nt | -28
Cn1c(N)c(C(=O)NCc2ccccc2)sc1=S | ? | ? | 3 | -13 | 4.1* | -11
CN1C2C=C3C(C#N)=C(N)C(C#N)(C#N)[C@@H](c4ccc(Cl)cc4)[C@@H]3C1CC2 (stereo partly drawn) | ? | 2 | 8 | 1 | 1.2 | -3
Cc1ccc(C)c2[nH]c(=O)c(CN(CCN3CCCC3)C(=O)Nc3cccc(Cl)c3)cc12 | 7 | -2 | 73* | -3 | 1.1 | -2
COc1ccc(C2/C(=C(/O)c3ccc4c(c3)CC(C)O4)C(=O)C(=O)N2CCN2CCOCC2)cc1 (stereo not drawn) | nt | nt | nt | 0 | nt | 2
CNc1nn(-c2cccc(Cl)c2)nc1N | ? | ? | 13 | 90* | 8.1* | -9
CC(C)Oc1ccc(C2C(C(=O)c3ccco3)=C(O)C(=O)N2CCCN(C)C)cc1 (stereo not drawn) | -24 | 2 | 10 | -8 | 1.1 | -5
N=c1c(C(=O)NC2CCCCC2)cc2c(=O)n3ccccc3nc2n1CCN1CCOCC1 | 10 | 7 | 12 | 0 | 0.86 | 11
CCOC(=O)c1cnn(-c2cc(C)c3cc(C)cc(C)c3n2)c1N | 2 | 3 | 32* | 7 | 1.1 | -2
COC(=O)C1=C(NC(=O)c2cccc(C)c2)CCS1 | 0 | 4 | 15 | 3 | 0.97 | -3
Cc1ccc(C)c(/C(O)=C2\C(=O)C(=O)N(Cc3cccnc3)C2c2cccnc2)c1 (stereo not drawn) | nt | nt | nt | 2 | nt | -2
CCc1cccc(OCC(=O)Nc2ccc(S(=O)(=O)Nc3onc(C)c3C)cc2)c1 | -3 | 1 | 5 | 1 | 1 | 10
COc1ccc(-c2noc(CCC(=O)Nc3nc4ccccc4s3)n2)cc1 | 13 | 2 | 7 | 11 | 1 | -6
C=CCOC(=O)C(C#N)c1nc2ccccc2nc1N1CCN(Cc2ccccc2)CC1 (stereo not drawn) | ? | ? | 5 | -6 | 2.8* | -1
O=c1cc(N2CCC(Cc3ccccc3)CC2)[nH]c(=O)n1C1CCCCC1 | ? | ? | 18 | 2 | 1.2 | -2
COc1ccc(/C(O)=C2/C(=O)C(=O)N(CCN3CCOCC3)C2c2ccc(C)cc2)cc1 (stereo not drawn) | nt | nt | nt | 31* | nt | 26

Bioassay records as filed in PubChem BioAssay.
